Compound activity deposited in PubChem by National Center for Advancing Translational Sciences (NCATS).
Shown are actives, neighbours in structure and some others; about 2.1% of the full set was active somewhere.
Abeta rescue: restores growth of yeast expressing A-beta42 peptide. actives 0.063% (n = 410,000). AID 1347071. yeast expressing A-beta42, growth rescue, OD600, 48 h; response scale: 0% DMSO, 100% iron-clioquinol control. Potency, µM (titrated, usually from 46.1 µM), hits mostly activators; also: nearly all actives have a fitted effect of over 55% in size
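Growth rescue measured by 600 nm absorbance after 48 h yeast culture at 30 C with compound. Values normalized between DMSO and an equimolar ferric chloride plus clioquinol control.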
TSG101-PTAP inh: blocks PTAP/TSG101 interaction to inhibit HIV-1 budding. 340,000 tested, under 10 active. Potency, µM (highest dose often 115 µM), for the others: at the top dose activity change, negative = inhibition, actives largely listed as inhibitors. Fluorescence polarization, FITC-PTAP peptide / Tsg101 binding; active = well fitted inhibition curve with a large enough effect in the main read-out, with a control signal flat, not every such curve was filed as active; inconclusive = small, poorly fitted or top-dose-only effect, or effect the other way, or a change in a side signal; inactive = no such curve, though single readings can be large or run the other way; also: % of control where 0% means no effect
Target sequence (Q99816 whole entry, looked up): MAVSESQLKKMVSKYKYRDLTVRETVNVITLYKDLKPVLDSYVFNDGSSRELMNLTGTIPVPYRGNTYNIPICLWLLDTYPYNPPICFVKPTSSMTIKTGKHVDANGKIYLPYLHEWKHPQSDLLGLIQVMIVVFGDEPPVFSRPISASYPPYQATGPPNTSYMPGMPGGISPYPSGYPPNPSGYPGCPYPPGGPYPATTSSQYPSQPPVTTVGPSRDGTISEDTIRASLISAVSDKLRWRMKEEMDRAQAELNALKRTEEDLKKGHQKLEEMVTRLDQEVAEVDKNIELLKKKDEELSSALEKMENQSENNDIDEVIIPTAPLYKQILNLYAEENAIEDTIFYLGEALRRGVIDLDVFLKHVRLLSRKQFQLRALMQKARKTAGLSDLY
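FP read-out: FITC-PTAP peptide, 50 nM final, binding Tsg101 binding domain, 10 uM final; 20 min, r.t.; 10 mM HEPES pH 7.5, 0.15 M NaCl, 0.01% Tween 20, 3 mM EDTA, 0.1 mM TCEP.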
TDP-43 yeast inh: inhibitors of TDP-43 toxicity in yeast; actives 1.8% (n = 410,000); AID 652104; TDP-43 expressing yeast growth rescue, BacTiter-Glo, 24 h; Potency, µM (highest dose often 46.1 µM), inactives show at the top dose growth rescue (activation), hits mostly activators; also: % of control where 0% means no effect; nearly all actives have a fitted effect of over 50% in size
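Galactose-induced TDP-43 yeast, OD600=0.02, compound pinned; 24 hr, 30 deg C; BacTiter-Glo luminescence for growth. Inhibitors of TDP-43 toxicity read as activators.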
aSyn rescue: rescues yeast growth from alpha-synuclein toxicity; Yeast expressing alpha-synuclein, growth rescue, BacTiter-Glo, 24 h; Potency, µM (titrated, usually from 46.1 µM), for the others: at the top dose growth rescue (activation), usual class: activators; actives 0.14% (n = 370,000); AID 652106; also: % of control where 0% means no effect; nearly all actives have a fitted effect of over 65% in size
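Screening used galactose-induced yeast with toxic alpha-synuclein levels, exposed to compound for 24 hr at 30 deg C. Cell growth, read with BacTiter-Glo luminescence, gave the measured signal.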
FUS yeast rescue: rescues growth of FUS-expressing yeast; S. cerevisiae FUS-expressing, growth rescue, OD600, 24 h; Potency, µM (doses to about 76.6 µM), hits mostly activators; actives 0.24% (n = 390,000); AID 1347120;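 also: plate controls were DMSO vehicle for no effect and reference control for full effect; nearly all actives have a fitted effect of over 55% in size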
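Restored growth of FUS-toxic S. cerevisiae, read as 600 nm absorbance after 24 h at 30C in galactose medium (starting OD 0.005). Controls CP55940 and DMSO.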
* = called active by the depositor; i = inactive; ? = inconclusive; . = no result shown; [ ] = another dose, or the depositor's remark. Unless noted, calls follow the shape of the dose curve; as a rule, active = well fitted curve in the direction sought with a large enough effect; inconclusive = small, poorly fitted or top-dose-only effect, or another doubt; inactive = no such curve, though single readings can be large; an effect the other way counts as inactive or inconclusive. Potency is read from the fitted curve at half-maximal effect.

SMILES	Abeta rescue	TSG101-PTAP inh	TDP-43 yeast inh	aSyn rescue	FUS yeast rescue
CSc1ncnc2c1cnn2-c1ccc(C)cc1C	i	2%	18µM*	-8%	i
COc1ccccc1N1CCN(c2ncnc3c2nc2n3CCCC2)CC1	i	.	35µM*	.	i
COc1ccc(-n2ccnc2SCC(=O)Nc2nnc(C)s2)cc1	i	.	-29%	.	i
CC[C@]1(c2ccc(C)cc2)C(=O)N(C(=O)OC(C)C)N1C(=O)OC(C)C	.	.	.	.	i
O=S(=O)(NCCc1csc(-c2ccc(C(F)(F)F)cc2)n1)c1ccc2c(c1)OCCO2	?	-5%	25µM*	-1%	i
CCc1nc(SCC(=O)Nc2nc3c(s2)CCCC3)c2ccccc2n1	i	-9%	10µM*	-6%	i
Cc1cc(NC(=O)CSc2cc(Cl)ccc2Cl)n(-c2ccccc2)n1	i	-10%	13µM*	16%	i
Cc1ccc(NC(=O)c2ccc(Cn3cc(Br)cn3)o2)cc1	i	-5%	16µM*	-10%	i
Cc1ccc(N2C(=O)[C@@H]3CSC(c4ccc(Cl)cc4)N3C2=O)cc1 (some centres undefined)	i	.	25µM*	.	i
O=C(Cn1cnc2onc(-c3ccc(F)cc3)c2c1=O)N1CCN(c2ccc(F)cc2)CC1	i	.	35µM*	?	i
Cc1cccc(C(c2sc3nc(-c4ccco4)nn3c2O)N2CCN(c3ccccc3)CC2)c1 (centres undefined)	i	.	?	.	i
COc1ccc(Cl)cc1NC(=O)c1c(-c2ccccc2)noc1C	i	-3%	0%	-7%	i
Cn1ccc2ccc(C3=CC(=O)C[C@H](c4ccc(F)cc4)C3)cc21	i	-4%	16µM*	12%	i
COc1ccccc1C(=O)NCCSCc1ccccc1Cl	i	-3%	13µM*	-10%	i
CCOc1ccc2nc(NC(=O)c3ccccn3)sc2c1	i	-1%	5%	-3%	i
COc1ccc(N2CCN(C(=O)c3ccc(CS(=O)c4cccc(Cl)c4)o3)CC2)cc1 (centres undefined)	i	.	14%	5%	i
Nc1nc2[nH]cc(CCc3ccc(C(=O)N[C@@H](CCC(=O)O)C(=O)O)cc3)c2c(=O)[nH]1	.	.	.	1%	.
CCC(CC)C(=O)Oc1c(C(=O)N(C)C)cccc1-c1ccccc1	i	-5%	-5%	16%	i
CCc1ccc(NC(=O)c2cc(S(=O)(=O)NC3CCCC3)ccc2F)cc1	i	.	20µM*	.	i
CCc1cc(/C=C/c2ccnc3ccccc23)ccc1N(C)C	.	.	.	-18%	.
CSc1nc(C)cc(C)c1S(=O)(=O)c1ccccc1C	?	-5%	11µM*	0%	i
CN(C)c1ccc(CC2CCc3ccccc32)cc1 (centres undefined)	.	.	.	1%	.
N/C(=N\OC(=O)c1ccc(F)cc1)c1ccc(Br)cc1	i	-4%	3.2µM*	-12%	i
CCC(=O)C1=C(c2ccc(F)cc2)N(C(=O)CC)n2cnnc2S1	i	.	?	.	i
Cc1cc(Nc2cccc(C(F)(F)F)c2)nc2ccc(NC(=O)c3cccnc3)cc12	i	.	?	.	?
SMILES	Abeta rescue	TSG101-PTAP inh	TDP-43 yeast inh	aSyn rescue	FUS yeast rescue
c1csc(-c2csc(-c3cccs3)n2)c1	i	-8%	13µM*	0%	i
O=S(=O)(Nc1cccc2ccccc12)c1cccc2ccccc12	.	.	.	12%	.
CCOc1cc(C2CC(=O)Nc3c2c(=O)nc(SCc2cccc(Cl)c2)n3C)ccc1O (centres undefined)	i	.	0%[9.22 µM]	.	i
O=C(c1cccs1)N1CCc2c([nH]c3ccccc23)C1c1ccccn1 (centres undefined)	i	-7%	?	14%	i
O=S1(=O)c2ccc(N3CCC[C@H]3CO)cc2O[C@@H]2CCN1C2	.	.	.	.	i
O=C1C=C(c2ccc(C(=O)O)cc2)C[C@@H](c2ccc(F)cc2)C1	i	-5%	9%	23%	i
